The test system of assay [1] is HIV-1 nucleocapsid protein NCp7 (binding to TG oligonucleotide). The assay can be described thus: HIV Nucleocapsid (AID 346; call rule not given here;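 note: potency is the fitted concentration of half-maximal effect; potency is for inhibitors that block NC binding and lower polarization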). Conditions: HIV-1 NC / fluorescein-TGTGTGTG probe, fluorescence polarization. A digest of the protocol: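 Inhibition of nucleocapsid binding to single-stranded 5'-TGTGTGTG probe (10 nM) was measured by fluorescence polarization after 1 hr at room temperature with 100 nM protein under high-salt, zinc-containing, reducing conditions.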

For assay [2], the target named is Lysosomal acid glucosylceramidase (Homo sapiens) (UniProt P04062). Description: Glucocerebrosidase-p2 (AID 348; in the data active = potency below about 10 µM; note: potency is the fitted concentration of half-maximal effect). Conditions: purified GBA, blue fluorogenic substrate, 40 min. A digest of the protocol:
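Normal human glucocerebrosidase (0.2 nM) with blue fluorogenic substrate (80 uM final) in citrate/phosphate pH 5.9 with 10mM sodium taurocholate, 0.01% tween-20; 40 min RT, NaOH/glycine stop; fluorescence Ex 365/Em 440; AC50 from a titration from 0.6 nM upwards.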

The nature of assay [3]: AP1 Signaling Pathway (AID 357). Note: % is set by controls: 0 for no effect and ±100 for the full control effect. A digest of the protocol:
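ME-180 cells with beta-lactamase reporter under AP-1 response element, stimulated with EC50 EGF; compounds tested in titration series, 5 h at 37 °C. CCF4 substrate added 2.5 h at room temperature; 460/530 nm emission ratio gave %activity and AC50.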

In assay [4] the target is Cytochrome P450 1A2 (Homo sapiens) (UniProt P05177). Description: p450-cyp1a2 (AID 410; calls by dose curve; note: potency is the fitted concentration of half-maximal effect;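 for activity change, negative = inhibition: -100% = full effect of reference inhibitor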). A digest of the protocol:
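Luminescent demethylation readout: Luciferin-ME (100uM, equal to Km) turned over by 20nM CYP1A2 for 60 min at room temperature after NADPH regeneration addition, following 10 min compound preincubation. Normalization used 57 uM furafylline as full inhibition.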

Assay [5] can be described thus: Stat Signaling Pathway (AID 446).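 Note: ME-180 cervical cancer cells given 40 pM IL-6 alongside compound; SIE-controlled beta-lactamase reporter measured as 460/530 nm FRET emission ratio; % is set by controls: 0 for no effect and ±100 for the full control effect.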 A digest of the protocol:
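FRET read-out (405 nm excitation, 460/530 nm emission) of a beta-lactamase reporter under a STAT-inducible element in ME-180 cervical carcinoma cells. Cells with compound receive 40 pM IL-6 for 5 h. Values are normalised to AC90 stimulation and AC90 JAK-inhibitor controls.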

Assay [6] deals with Mitogen-activated protein kinase 10 (Mus musculus) (UniProt Q61831). Description: JNK3 AlphaScreen Assay (AID 530).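 Note: kinase came from lysate of stimulated human HepG2 cells; signal reports phosphorylation of biotinylated GST-cJun 1-79 at Ser73 with 10 µM ATP; % is set by controls: 0 for no effect and ±100 for the full control effect.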 An outline of the steps: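 Activity was read by AlphaScreen after JNK3-containing HepG2 lysate (cytokine pre-activated) phosphorylated biotinylated GST-cJun with 10 uM ATP at room temperature. Phospho-Ser73 cJun antibody with Protein-A acceptor beads provided detection.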

The target of assay [7] is 3',5'-cyclic-AMP phosphodiesterase 4B (Homo sapiens) (UniProt Q07343). Description: qHTS Assay for Inhibitors of PDE-IV (AID 607; active = well fitted activation curve with a large enough effect in the main read-out, with a control signal flat, not every such curve was filed as active; note: % of control where 0% means no effect). An outline of the steps:
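Cell-based read-out of cAMP via a modified cyclic nucleotide-gated channel and membrane potential dye (535/590 nm) in HEK293 cells expressing PDE4 endogenously. Compounds tested up to 22.9 uM final; 100 uM RO 20-1724 reference.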
In general terms: Quantitative high-throughput screening tests each substance at several concentrations.

The target of assay [8] is Cytochrome P450 3A4 (Homo sapiens) (UniProt P08684). Description: qHTS Assay for Activators of Cytochrome P450 3A4 (AID 885; active = well fitted curve in the direction sought with a large enough effect; an effect the other way counts as inactive or inconclusive; note: nearly all actives have a fitted effect of over 65% in size). A digest of the protocol: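 Luminescent readout of luciferin formed from 25 uM Luciferin-PPXE (KM level) by 20 nM CYP3A4 in 200 mM KPO4, with 60 min NADPH-driven reaction at room temperature after 10 min compound exposure. Ketoconazole (57 uM) defined 100% inhibition.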

A short description of assay [9]: qHTS Assay for Lipid Storage Modulators (AID 1519; calls by dose curve). To be noted: Drosophila S3 cells, BODIPY lipid droplet/cell ratio, laser cytometry, cells loaded with oleic acid; for activity change, negative = inhibition: at 57.5 µM (top of the series). A digest of the protocol: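 Cells seeded at 5,000 per well were treated with compounds over a concentration series and loaded with oleic acid (400 uM, as added). Lipid droplet fluorescence (488 nm excitation, 500-530 nm channel) was read by laser-scanning cytometry and normalized to 20 uM Triacsin C.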

A short description of assay [10]: Primary qHTS for small molecule stabilizers of the endoplasmic reticulum resident proteome: Secreted ER Calcium Modulated Protein (SERCaMP) assay (AID 1508630; active = well fitted curve in the direction sought with a large enough effect; an effect the other way counts as inactive or inconclusive; note: % is set by controls: 0 for no effect and ±100 for the full control effect). An outline of the steps: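 The SH-SY5Y reporter protocol was run at 3 concentrations up to 38.3 uM (primary) or 11 concentrations (follow-up): 16 h compound, 100 nM thapsigargin for 4 h, then extracellular luciferase luminescence.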

Assay [11] in a line: NFAT Signaling Pathway (AID 444). To be noted: Jurkat NFAT-bla M1, carbachol, beta-lactamase ratio, 5 h; at 7.69 µM (top of the series). An outline of the steps: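 Jurkat cells with NFAT-driven β-lactamase reporter and co-expressed M1 receptor, stimulated with carbachol (final 1 uM, ~EC50), compound titration, 5 h at 37 °C. CCF4 loaded 1 h at RT; 460/530 nm ratio gave %activity and AC50.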

Assay [12] addresses Glucocorticoid receptor (Homo sapiens) (UniProt P04150). The assay can be described thus: GR-EFC Redistribution (AID 451; calls by dose curve; note: potency is the fitted concentration of half-maximal effect). Conditions: CHO-K1 GR-EFC translocation, beta-gal luminescence, 2 h. A digest of the protocol: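 CHO-K1 cells expressing nuclear EA and GR-ED fragments of b-gal; compounds titrated up to 46 uM final, 2 h at 37 C. GR nuclear translocation read as complemented b-gal luminescence after 1 h RT detection.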

The target in assay [13] is Cytochrome P450 2C9 (Homo sapiens) (UniProt P11712). The assay can be described thus: qHTS Assay for Inhibitors and Substrates of Cytochrome P450 2C9 (AID 883; active = well fitted curve in the direction sought with a large enough effect; an effect the other way counts as inactive or inconclusive; note: nearly all actives have a fitted effect of over 60% in size; note: potency is the fitted concentration of half-maximal effect). An outline of the steps:
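Signal: luciferase luminescence reporting luciferin produced by CYP2C9. Conditions: 10nM enzyme, Luciferin-H 100uM at KM, 25mM KPO4, 37C, 60 min NADPH-driven reaction. Reference: 57uM sulphaphenazole as 100% inhibition.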

In assay [14] the target is Cytochrome P450 2D6 (Homo sapiens) (UniProt P10635). Description: qHTS Assay for Inhibitors and Substrates of Cytochrome P450 2D6 (AID 891; active = well fitted curve in the direction sought with a large enough effect; an effect the other way counts as inactive or inconclusive;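 note: luciferin methyl ether substrate demethylated by CYP2D6 with NADPH regeneration; % is set by controls: 0 for no effect and ±100 for the full control effect; nearly all actives have a fitted effect of over 60% in size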). A digest of the protocol:
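Luminescent read-out of luciferin formed by 5 nM human CYP2D6 demethylating 30 uM Luciferin-ME EGE (Km level) over 60 min at room temperature after NADPH regeneration addition. Data normalized to full inhibition by 1.43 uM quinidine.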

[15] abbreviates: measured here: cell count channel max response.
[16] abbreviates: measured here: lipid channel max response.

Structures are written as SMILES. Results filed as inconclusive are left out. The source made the active and inactive calls. Unless noted, calls come from the whole dose curve; as a rule, active = well fitted curve in either direction with a large enough effect (not every such curve was filed as active); inconclusive = small, poorly fitted or top-dose-only effect, or another doubt; inactive = flat fitted curve, though single readings scatter. Bounds are passed on as bounds.

Sequence of Glucocorticoid receptor (Homo sapiens) (P04150 whole entry, looked up, the tested form may be a part): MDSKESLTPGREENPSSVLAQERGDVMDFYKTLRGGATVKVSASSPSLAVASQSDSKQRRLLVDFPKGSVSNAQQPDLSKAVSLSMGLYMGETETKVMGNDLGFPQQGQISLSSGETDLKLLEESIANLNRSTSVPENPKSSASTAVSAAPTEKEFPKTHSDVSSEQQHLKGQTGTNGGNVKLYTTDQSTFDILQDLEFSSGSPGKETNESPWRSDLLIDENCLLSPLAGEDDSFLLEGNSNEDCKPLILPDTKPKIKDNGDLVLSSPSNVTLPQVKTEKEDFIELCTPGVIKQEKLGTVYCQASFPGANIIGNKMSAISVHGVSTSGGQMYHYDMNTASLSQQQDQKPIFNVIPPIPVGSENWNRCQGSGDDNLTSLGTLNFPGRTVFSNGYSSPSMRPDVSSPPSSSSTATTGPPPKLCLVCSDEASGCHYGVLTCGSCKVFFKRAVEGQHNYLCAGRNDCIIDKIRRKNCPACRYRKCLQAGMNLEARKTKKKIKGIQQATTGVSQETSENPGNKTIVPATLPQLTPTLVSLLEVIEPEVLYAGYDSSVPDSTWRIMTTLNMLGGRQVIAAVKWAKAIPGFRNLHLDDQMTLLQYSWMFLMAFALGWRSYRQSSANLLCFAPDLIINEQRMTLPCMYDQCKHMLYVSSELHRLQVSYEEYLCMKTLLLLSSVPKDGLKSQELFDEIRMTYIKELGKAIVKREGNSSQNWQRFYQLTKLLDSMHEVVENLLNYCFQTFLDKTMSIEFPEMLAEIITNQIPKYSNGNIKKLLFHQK
Sequence of Cytochrome P450 1A2 (Homo sapiens) (P05177 whole entry, looked up): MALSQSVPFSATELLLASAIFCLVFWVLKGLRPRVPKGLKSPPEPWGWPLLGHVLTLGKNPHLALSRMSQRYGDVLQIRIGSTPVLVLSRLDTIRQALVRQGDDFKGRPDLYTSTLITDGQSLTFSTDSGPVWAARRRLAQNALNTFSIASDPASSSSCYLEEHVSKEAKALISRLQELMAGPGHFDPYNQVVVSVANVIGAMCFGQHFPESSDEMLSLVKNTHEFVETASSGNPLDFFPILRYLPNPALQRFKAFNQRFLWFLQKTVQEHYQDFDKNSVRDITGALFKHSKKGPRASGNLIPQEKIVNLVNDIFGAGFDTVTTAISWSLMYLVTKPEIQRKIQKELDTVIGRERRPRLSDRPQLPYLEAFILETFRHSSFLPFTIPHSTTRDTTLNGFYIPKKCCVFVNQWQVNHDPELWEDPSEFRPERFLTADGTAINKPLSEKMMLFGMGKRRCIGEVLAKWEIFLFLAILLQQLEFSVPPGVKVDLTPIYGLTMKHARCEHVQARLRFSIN
Sequence of Cytochrome P450 3A4 (Homo sapiens) (P08684 whole entry, looked up): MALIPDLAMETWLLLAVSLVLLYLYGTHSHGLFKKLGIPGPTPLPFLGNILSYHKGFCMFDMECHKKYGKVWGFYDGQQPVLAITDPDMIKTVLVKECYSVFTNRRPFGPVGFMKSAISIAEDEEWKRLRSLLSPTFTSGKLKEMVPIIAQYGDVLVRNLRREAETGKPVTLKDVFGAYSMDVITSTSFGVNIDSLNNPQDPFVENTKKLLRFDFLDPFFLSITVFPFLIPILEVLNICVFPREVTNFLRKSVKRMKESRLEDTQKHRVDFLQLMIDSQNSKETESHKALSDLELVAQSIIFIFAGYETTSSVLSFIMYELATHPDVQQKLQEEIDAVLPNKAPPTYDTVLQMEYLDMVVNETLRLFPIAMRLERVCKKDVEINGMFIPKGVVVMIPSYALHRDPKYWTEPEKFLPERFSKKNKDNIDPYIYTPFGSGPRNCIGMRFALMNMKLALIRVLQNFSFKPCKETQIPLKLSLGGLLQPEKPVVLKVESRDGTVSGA
Sequence of 3',5'-cyclic-AMP phosphodiesterase 4B (Homo sapiens) (Q07343 whole entry, looked up): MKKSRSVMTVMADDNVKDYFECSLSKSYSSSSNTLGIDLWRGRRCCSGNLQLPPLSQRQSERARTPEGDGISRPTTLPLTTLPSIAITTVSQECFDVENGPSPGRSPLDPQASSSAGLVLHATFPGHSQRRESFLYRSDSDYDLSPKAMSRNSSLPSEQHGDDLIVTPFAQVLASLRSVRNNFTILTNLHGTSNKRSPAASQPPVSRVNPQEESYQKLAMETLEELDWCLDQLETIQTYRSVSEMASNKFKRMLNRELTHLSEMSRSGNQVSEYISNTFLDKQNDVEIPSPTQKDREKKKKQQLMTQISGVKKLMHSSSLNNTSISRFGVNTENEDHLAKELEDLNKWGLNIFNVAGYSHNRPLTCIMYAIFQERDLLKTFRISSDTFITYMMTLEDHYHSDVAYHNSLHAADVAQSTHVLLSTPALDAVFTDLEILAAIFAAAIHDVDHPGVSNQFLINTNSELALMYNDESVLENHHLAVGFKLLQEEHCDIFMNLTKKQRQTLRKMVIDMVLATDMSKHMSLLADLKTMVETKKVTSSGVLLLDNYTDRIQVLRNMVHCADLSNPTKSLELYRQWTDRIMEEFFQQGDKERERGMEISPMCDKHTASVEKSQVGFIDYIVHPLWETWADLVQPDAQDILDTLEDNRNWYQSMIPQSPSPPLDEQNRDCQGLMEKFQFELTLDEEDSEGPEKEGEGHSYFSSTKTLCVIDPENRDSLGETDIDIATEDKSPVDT
Sequence of Lysosomal acid glucosylceramidase (Homo sapiens) (P04062 whole entry, looked up): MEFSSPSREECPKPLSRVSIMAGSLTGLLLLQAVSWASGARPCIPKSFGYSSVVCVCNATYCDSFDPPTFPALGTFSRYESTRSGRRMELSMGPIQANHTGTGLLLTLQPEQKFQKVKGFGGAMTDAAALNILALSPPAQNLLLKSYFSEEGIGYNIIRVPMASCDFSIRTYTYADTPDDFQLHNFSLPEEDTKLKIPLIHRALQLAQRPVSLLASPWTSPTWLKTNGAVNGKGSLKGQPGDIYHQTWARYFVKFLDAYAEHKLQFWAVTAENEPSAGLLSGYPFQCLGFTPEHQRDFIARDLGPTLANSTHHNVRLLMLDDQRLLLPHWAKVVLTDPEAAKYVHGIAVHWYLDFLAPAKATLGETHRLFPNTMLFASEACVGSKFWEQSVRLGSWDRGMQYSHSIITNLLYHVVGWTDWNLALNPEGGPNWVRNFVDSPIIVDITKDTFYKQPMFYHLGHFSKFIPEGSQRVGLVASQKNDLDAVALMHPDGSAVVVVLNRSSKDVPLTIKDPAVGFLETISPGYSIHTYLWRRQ
Sequence of Cytochrome P450 2C9 (Homo sapiens) (P11712 whole entry, looked up): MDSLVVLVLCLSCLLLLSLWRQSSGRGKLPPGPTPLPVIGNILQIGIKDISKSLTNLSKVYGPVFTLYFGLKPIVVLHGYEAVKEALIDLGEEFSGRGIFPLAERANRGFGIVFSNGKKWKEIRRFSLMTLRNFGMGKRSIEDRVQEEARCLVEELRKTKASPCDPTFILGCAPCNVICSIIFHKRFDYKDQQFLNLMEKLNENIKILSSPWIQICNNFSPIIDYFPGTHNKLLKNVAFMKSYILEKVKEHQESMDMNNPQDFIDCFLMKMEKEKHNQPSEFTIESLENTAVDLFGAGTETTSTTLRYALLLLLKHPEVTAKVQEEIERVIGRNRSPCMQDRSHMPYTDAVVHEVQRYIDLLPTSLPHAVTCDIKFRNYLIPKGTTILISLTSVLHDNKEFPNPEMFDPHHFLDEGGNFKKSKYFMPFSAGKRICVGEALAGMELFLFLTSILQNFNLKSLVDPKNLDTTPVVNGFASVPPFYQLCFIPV
Sequence of Cytochrome P450 2D6 (Homo sapiens) (P10635 whole entry, looked up): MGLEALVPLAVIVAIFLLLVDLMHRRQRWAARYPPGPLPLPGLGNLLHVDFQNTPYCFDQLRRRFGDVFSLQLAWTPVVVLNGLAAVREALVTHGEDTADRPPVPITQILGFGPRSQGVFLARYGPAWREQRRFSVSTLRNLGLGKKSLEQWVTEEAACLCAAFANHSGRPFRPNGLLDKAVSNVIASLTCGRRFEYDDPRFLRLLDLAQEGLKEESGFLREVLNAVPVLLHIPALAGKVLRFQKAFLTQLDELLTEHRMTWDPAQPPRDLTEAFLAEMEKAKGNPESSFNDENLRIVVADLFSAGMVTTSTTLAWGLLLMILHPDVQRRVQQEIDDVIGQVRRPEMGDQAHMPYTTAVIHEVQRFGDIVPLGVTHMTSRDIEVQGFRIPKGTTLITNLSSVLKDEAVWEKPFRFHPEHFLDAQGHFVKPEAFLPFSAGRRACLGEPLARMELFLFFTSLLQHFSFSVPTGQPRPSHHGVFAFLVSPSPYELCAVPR

Regarding `N#Cc1ccc(CN2CCCC3(CCN(C(=O)Oc4ccccc4)CC3)C2)cc1`, the Potency in assay [1] is > 20 µM (inactive); in assay [2] it was > 11.4 µM (inactive). In addition, the result in assay [3], in assay [5], in assay [6] and in assay [10] was inactive. Also, the Potency result in assay [4], in assay [7] and in [8] was “inactive” in each case. Also, the activity change, negative = inhibition in assay [9] is 1.3% (inactive). Moreover, the max response stood at 11.6% in assay [9] (setting [15]) and 16.3% in [9] (setting [16]).
With `O=C(Nc1ccccc1)N1CC[C@@]2(CCCN(C(=O)Oc3ccccc3)C2)C1`, the Potency in [1] is > 20 µM (inactive); in assay [2], > 11.4 µM (inactive); in [4] it was 15.8 µM (active); in assay [12] it was > 46 µM (inactive). In addition, the outcome in assay [3], in assay [5], in assay [6] and in [10] was inactive. Moreover, the results for the activity change, negative = inhibition in assay [11] and in assay [9] were 1.93% (inactive) and 8.84% (inactive), respectively. In addition, the Potency entry in assay [8] was “inactive”. The max response in assay [9] (setting [15]) is 9%; in [9] (setting [16]) it was 23.4%.
Turning to `COCC(=O)N1CCC2(CCCN(Cc3ccncc3)C2)CC1`, the Potency in assay [1] is > 20 µM (inactive); in assay [2], > 11.4 µM (inactive); in assay [13] it was 5.01 µM (active). The outcome in assay [3], in assay [5], in assay [6] and in [10] was inactive. The Potency result in assay [4], in [7] and in assay [8] was “inactive” in each case. Besides, the activity change, negative = inhibition in assay [9] was 5.89% (inactive). Moreover, the figures for the max response in assay [9] (setting [15]) and in assay [9] (setting [16]) were 12.2% and 21.3%, respectively.
As to `O=C(Nc1cccc(F)c1)N1CC2(CCNCC2)C1`, in assay [2], the Potency is > 11.4 µM (inactive). The result in [3], in [5], in assay [6] and in assay [10] was inactive. In addition, the Potency result in assay [4] and in assay [7] was “inactive” throughout. Further, the activity change, negative = inhibition in [9] was 3.38% (inactive). The max response came out at 6.28% in assay [9] (setting [15]) and 12.8% in [9] (setting [16]).
Take `O=C(c1csnn1)N1CCC2(CC1)CN(Cc1ccncc1)C2`: the Potency in assay [2] was > 11.4 µM (inactive); in [4], 10 µM (active); in [12], > 46 µM (inactive). Moreover, the call in [3], in assay [5], in [6] and in assay [10] was inactive. Also, the Potency result in assay [7] and in assay [8] was “inactive” each time. Further, the activity change, negative = inhibition in assay [9] was 4.72% (inactive). Moreover, the max response in assay [9] (setting [15]) is 6.9%; in [9] (setting [16]), 14.2%.
For `O=C(Oc1ccccc1)N1CCC2(CCCN(Cc3ccccc3)C2)CC1`, the Potency in assay [2] is > 11.4 µM (inactive); in [12] it was > 46 µM (inactive). Moreover, the compound was called inactive in assay [3], in [5], in assay [6] and in assay [10]. The Potency result in assay [4], in assay [7] and in [8] was “inactive” in each case. Also, the activity change, negative = inhibition in [9] is 2.57% (inactive). Also, the results for the max response in assay [9] (setting [15]) and in assay [9] (setting [16]) were 0.129% and 4.78%, respectively.
As to `N#Cc1cccc(NC(=O)N2CC[C@@]3(CCCN(C(=O)Oc4ccccc4)C3)C2)c1`, the Potency in [1] is > 4 µM (inactive); in [2], > 11.4 µM (inactive); in assay [12], > 46 µM (inactive). Moreover, the compound was classed as inactive in assay [3], in assay [5], in assay [6] and in assay [10]. Besides, the Potency result in assay [4], in assay [7], in assay [13], in [8] and in [14] was “inactive” each time. Further, the activity change, negative = inhibition in assay [11] is -14.8% (inactive).

Values taken from PubChem BioAssay (NCATS).
